Drawing on PubChem BioAssay AID1117292 (Broad Institute, 2014), this text covers outcome for 22 compounds.

Structures are written as SMILES. Measured potencies and affinities stand elsewhere. Inconclusive results are not listed. Calls of active or inactive are those of the source.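 The calls were made as follows: active = compound whose fitted half-maximal dose for signal loss lies within twice the top dose in every replicate test; inconclusive = tests disagree, or flat partial signal loss or poor fit; inactive = every test inactive, flat, rising or too weak.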

Sequence of Endoplasmic reticulum aminopeptidase 1 (Homo sapiens) (Q9NZ08 whole entry, looked up): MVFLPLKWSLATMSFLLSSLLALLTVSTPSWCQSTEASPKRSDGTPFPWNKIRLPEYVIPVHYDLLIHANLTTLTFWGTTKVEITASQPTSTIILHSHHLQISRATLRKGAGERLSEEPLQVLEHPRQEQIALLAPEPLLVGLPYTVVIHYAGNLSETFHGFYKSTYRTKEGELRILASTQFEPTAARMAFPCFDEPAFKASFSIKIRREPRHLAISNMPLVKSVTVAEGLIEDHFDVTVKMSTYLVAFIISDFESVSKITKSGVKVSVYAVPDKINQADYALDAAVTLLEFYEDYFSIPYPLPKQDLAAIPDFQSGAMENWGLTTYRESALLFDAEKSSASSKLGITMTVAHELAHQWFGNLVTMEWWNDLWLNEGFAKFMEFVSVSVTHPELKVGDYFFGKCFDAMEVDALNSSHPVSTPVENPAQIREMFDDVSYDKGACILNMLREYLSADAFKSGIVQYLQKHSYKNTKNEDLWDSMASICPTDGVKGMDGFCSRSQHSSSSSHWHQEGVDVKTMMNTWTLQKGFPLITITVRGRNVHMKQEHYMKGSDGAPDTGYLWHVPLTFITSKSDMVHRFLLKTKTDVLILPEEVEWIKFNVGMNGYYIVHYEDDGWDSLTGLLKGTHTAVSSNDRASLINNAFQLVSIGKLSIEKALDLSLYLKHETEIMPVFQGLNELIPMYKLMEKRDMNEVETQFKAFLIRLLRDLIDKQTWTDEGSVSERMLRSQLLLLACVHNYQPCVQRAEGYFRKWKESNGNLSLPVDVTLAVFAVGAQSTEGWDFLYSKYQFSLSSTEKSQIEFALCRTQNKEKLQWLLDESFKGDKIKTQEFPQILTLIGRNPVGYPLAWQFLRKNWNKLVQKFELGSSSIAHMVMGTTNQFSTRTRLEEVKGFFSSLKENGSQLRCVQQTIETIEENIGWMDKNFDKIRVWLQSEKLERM

This assay addresses Endoplasmic reticulum aminopeptidase 1 (Homo sapiens) (UniProt Q9NZ08). Description: ERAP1 enzyme inhibitors, dose response, biochemical, fluorescence plate reader, dry powder (AID 1117292). The conditions noted are these: purified ERAP1, Leu-AMC fluorescence, 60 min; series mostly up to 50 µM.
Regarding `O=S(=O)(Nc1cc(C(F)(F)F)ccc1N1CCCCC1)c1ccc(F)cc1`, the compound was called inactive. In the case of `CC(=O)N1CCN(C(=O)C2(NC(=O)Nc3cccc(F)c3)CCCCC2)CC1`, the outcome was inactive.

Regarding `N#Cc1ccc(S(=O)(=O)Nc2cc(C(F)(F)F)ccc2N2CCCCC2)cc1`, the result was inactive.

On to `COc1ccc(C(=O)Nc2cc(C(F)(F)F)ccc2N2CCCCC2)cc1S(=O)(=O)O`, for which the compound was classed as inactive. Regarding `O=S(=O)(Nc1cc(C(F)(F)F)ccc1N1CCCCC1)c1ccccc1`, the outcome was inactive.

For the compound `CC(=O)N1CCN(C(=O)C2(NC(=O)Nc3ccc(C(C)C)cc3)CCCCC2)CC1`, the compound was called inactive. As for `COc1ccc(C(=O)Nc2cc(C(F)(F)F)ccc2N2CCOCC2)cc1S(=O)(=O)O`, the result was inactive. In the case of `CC(=O)N1CCN(C(=O)C2(NC(=O)Nc3cccc(C(F)(F)F)c3)CCCCC2)CC1`, the result was inactive.

Consider `CC(=O)N1CCN(C(=O)C2(NC(=O)Nc3ccc(C(C)C)cc3)CCCC2)CC1`, for which the compound was called inactive. As to `CC(=O)N1CCN(C(=O)CNC(=O)Nc2ccc(C)cc2)CC1`, the compound was called inactive.

In the case of `COc1ccc(C(=O)Nc2cc(C)ccc2N2CCCCC2)cc1S(=O)(=O)O`, the compound was called inactive. Turning to `COc1ccc(C(=O)Nc2cc(F)ccc2N2CCCCC2)cc1S(=O)(=O)O`, the outcome was inactive. For `CC(=O)N1CCN(C(=O)C2(NC(=O)Nc3ccc(C(F)(F)F)cc3)CCCCC2)CC1`, the call was inactive. Consider `O=S(=O)(Nc1cc(C(F)(F)F)ccc1N1CCCCC1)c1ccc(-c2ccccc2)cc1`, for which the compound was called inactive. As for `Cc1ccc(NC(=O)NC2(C(=O)N3CCN(c4ccccc4)CC3)CCCCC2)cc1`, the compound was classed as inactive.

In the case of `O=S(=O)(Nc1cc(C(F)(F)F)ccc1N1CCCCC1)c1ccc(Cl)cc1`, the result was inactive. In the case of `Cc1ccc(NC(=O)NC2(C(=O)N3CCNCC3)CCCCC2)cc1`, the compound was called inactive. Consider `CC(=O)N1CCN(C(=O)C2(NC(=O)Nc3ccccc3C(F)(F)F)CCCCC2)CC1`, for which the result was inactive. To `CC(=O)N1CCN(C(=O)C2(NC(=O)NC(C)(C)C)CCCCC2)CC1` belongs “inactive”; to `O=S(=O)(Nc1cc(C(F)(F)F)ccc1N1CCCCC1)c1cc(Cl)cc(Cl)c1`, “inactive”; to `O=S(=O)(Nc1cc(C(F)(F)F)ccc1N1CCCCC1)c1ccc(Br)cc1`, “inactive”. In the case of `O=C(Nc1cc(C(F)(F)F)ccc1N1CCCCC1)c1ccc(S(=O)(=O)O)cc1`, the call was inactive.
